# In PubChem BioAssay:
# Where “and” joins values, the source holds several entries; their conditions need not be identical. Equal entries are not always repeated. Calls of active or inactive are those of the source. Unless noted, the rule behind the calls is not given here. Square brackets hold non-standard residues; d marks the D form. Peptide text beside a SMILES is read from it. * marks the point of attachment. Phe(ol) = N[C@H](CO)Cc1ccccc1; Nle = CCCC[C@H](N)C(=O)O; Cbz = O=C(OCc1ccccc1)*; Boc = CC(C)(C)OC(=O)*; Aib = CC(C)(N)C(=O)O
# Legend:
# [1] = sensitizers of A549 cells to miR-34 induction, primary screen, imaging, A549 dox-inducible miR-34, nuclei and caspase counts (AID 1347080;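 active = compounds whose cell count with miR-34 switched on is under 0.7 times the count with it off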); settings: A549 miR-34 inducible, Hoechst nuclei count, 48 h
# [2] = inhibitors of Cryptococcus chitosan production, flow cytometry, Cibacron Brilliant Red staining (AID 1347148); settings: Cryptococcus neoformans chitosan, stronger effect = lower value; at 10 µM unless noted;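 note: compound exposure lasted three days at 37 degrees C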
# [3] = circadian clock period modulators, cell-based, LOPAC library, luminescence reporter (AID 2774); settings: circadian reporter cells, at 7 µM, actives lie on both sides;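 note: values are relative to mean of DMSO wells on each plate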
# [4] = hESC survival regulators, cell-based (AID 493140); settings: human embryonic stem cell survival screen; stronger effect = higher value;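 note: cells exposed to compounds for four days before counting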
# [5] = survival rescue of mitochondrial mutant cells in low glucose, primary screen, MELAS cybrids, Rieske KO mouse fibroblasts, CellTiter-Glo (AID 1508586;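 active = mean z-score across replicates of 1.96 or higher in either the MELAS or the Rieske mutant cell line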;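 note: z relative to plate mean and SD of compound and empty wells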)
# [6] = stronger effect = lower value, cell number ratio, induced over uninduced
# [7] = measured here: relative caspase fold change +Dox/-Dox
# [8] = measured here: total cells with miR-34 induction, stronger effect = lower value
# [9] = measured here: total cells without miR-34 induction
Structure (SMILES),"fold change [1, 6]","fold change [1, 7]","cell count [1, 8]","cell count [1, 9]",fold fluorescence [2],period change [3],survival [4],"z-score ([5]; MELAS cybrid survival, CellTiter-Glo 48 h, stronger effect = higher value)","z-score ([5]; Rieske KO mouse fibroblast survival, CellTiter-Glo 72 h)"
CC(C)[C@@H]1NC(=O)[C@H](Cc2ccccc2)NC(=O)[C@@H](CC(=O)O)NC(=O)CNC(=O)[C@H](CCCN=C(N)N)NC1=O,1.03 (inactive),0.655,1320,1280,6.81 [at 87 µM] (inactive),,,,
CSCC[C@H](NC(=O)[C@H](Cc1ccccc1)NC[C@@H](NC[C@@H](N)CS)C(C)C)C(=O)O,0.931 (inactive),1.07,6180,6640,4.75 [at 106.2 µM] (inactive),,,,
CCCCC/C=C\C/C=C\CCCCCCCC(=O)O[C@@H](CO)COC(=O)CCCCCCCCCCCCCCCCC,0.999 (inactive),1.31,6430,6430,4.76 (inactive),,,,
CCCCC/C=C\C\C=C/C=C/C=C/[C@@H](SC[C@H](N)C(=O)O)[C@@H](O)CCCC(=O)O,1.09 (inactive),1.02,6150,5660,3.87 [at 1 µM] (inactive),,,,
Clc1ccc2ncnc(NCc3ccc4c(c3)OCO4)c2c1,0.968 (inactive),1.41,3640,3760,6.11 [at 159.4 µM] (inactive),,,,
c1ccc(CN(CCN(Cc2ccccn2)Cc2ccccn2)Cc2ccccn2)nc1,0.775 (inactive),2.99,418,538,9.33 [at 117.8 µM] (inactive),,,,
C=CC1CN2CCC1C[C@@H]2[C@H](O)c1ccnc2ccc(OC)cc12 (stereo partly drawn),0.899 (inactive),1.42,4890,5440,5.27 [at 154.1 µM] (inactive),,,,
CC(C)[C@H](NC(=O)CNC(=O)OC(C)(C)C)C(=O)N[C@H](C=O)C(C)C (Boc-Gly-Val-Val-aldehyde),0.895 (inactive),1.12,5740,6410,10.2 [at 139.9 µM] (inactive),,,,
CC12C=CC(=O)C=C1CCC1C2=CCC2(C)C1CC[C@@H]2C(=O)CN1CCN(c2cc(N3CCCC3)nc(N3CCCC3)n2)CC1 (stereo partly drawn),0.969 (inactive),1.43,4330,4470,7.93 [at 81.9 µM] (inactive),,,,
CCCCC[C@H](O)CC(=O)CCc1ccc(O)c(OC)c1,0.985 (inactive),0.961,5360,5440,5.62 [at 169.8 µM] (inactive),,,,
C=C[C@@]1(C)CC(=O)[C@]2(O)[C@@]3(C)[C@H](O)CCC(C)(C)[C@@H]3[C@H](O)[C@H](OC(C)=O)[C@@]2(C)O1,0.854 (inactive),0.977,5250,6150,6.21 [at 121.8 µM] (inactive),,,,
CCCCC/C=C\C\C=C/C=C/C=C/[C@@H](SC[C@H](N)C(=O)NCC(=O)O)[C@@H](O)CCCC(=O)O,0.978 (inactive),1.35,5990,6130,3.83 [at 1 µM] (inactive),,,,
CN([C@@H](Cc1ccc(OS(=O)(=O)c2cccc3cnccc23)cc1)C(=O)N1CCN(c2ccccc2)CC1)S(=O)(=O)c1cccc2cnccc12,0.962 (inactive),1.57,5440,5650,3.04 [at 69.3 µM] (inactive),,,,
CCCCCCCCCCCCCCCCCCc1ccc(C(=O)/C=C/C(=O)O)cc1,0.918 (inactive),0.873,5110,5560,13.3 [at 116.6 µM] (inactive),,,,
CCCC(=O)Nc1nc2c(ncn2C2O[C@H]3COP(=O)(O)O[C@@H]3[C@@H]2OC(=O)CCC)c(=O)[nH]1 (stereo partly drawn),1.02 (inactive),0.664,5430,5330,6.9 [at 103 µM] (inactive),,,,
CCCC[C@@H](C)/C=C(C)/C=C(\C)C(=O)NC1=C[C@@](O)(/C=C/C=C/C=C/C(=O)NC2=C(O)CCC2=O)[C@@H]2O[C@@H]2C1=O,1.01 (inactive),1.03,1310,1290,7.73 [at 90.8 µM] (inactive),,,,
CCCCC[C@@H](O)/C=C/[C@H]1[C@H](C/C=C\CCCC(=O)O)C(=O)C[C@@H]1O,0.916 (inactive),0.858,4850,5300,3.88 (inactive),,,,
CCCCC/C=C\C\C=C/C=C/C=C/[C@@H](SC[C@H](NC(=O)CC[C@H](N)C(=O)O)C(=O)NCC(=O)O)[C@@H](O)CCCC(=O)O,1.08 (inactive),1.43,6410,5930,3.59 [at 1 µM] (inactive),,,,
CCC(C)[C@H](NS(=O)(=O)c1cccc2ccccc12)C(=O)N[C@H](C=O)Cc1c[nH]c2ccccc12 (stereo partly drawn),0.877 (inactive),1.24,2990,3410,3.23 [at 101.7 µM] (inactive),,,,
CCCCCC(=O)/C=C/C=C\C/C=C\C/C=C\CCCC(=O)O,0.995 (inactive),1.32,6100,6140,5.6 [at 1 µM] (inactive),,,,
CC(=O)NC(C)(C)C(=O)N1CCC[C@H]1C(=O)NC(C)(C)C(=O)N[C@@H](C)C(=O)NC(C)(C)C(=O)N[C@@H](C)C(=O)N[C@@H](CCC(N)=O)C(=O)NC(C)(C)C(=O)N[C@H](C(=O)NC(C)(C)C(=O)NCC(=O)N[C@@H](CC(C)C)C(=O)NC(C)(C)C(=O)N1CCC[C@H]1C(=O)N[C@H](C(=O)NC(C)(C)C(=O)NC(C)(C)C(=O)N[C@@H](CCC(=O)O)C(=O)N[C@@H](CCC(N)=O)C(=O)N[C@H](CO)Cc1ccccc1)C(C)C)C(C)C (Ac-[Aib]P[Aib]A[Aib]AQ[Aib]V[Aib]GL[Aib]PV[Aib][Aib]EQ[Phe(ol)]),1.08 (inactive),1.3,1460,1350,7.73 [at 25.5 µM] (inactive),,,,
COc1ccc([C@H]2Sc3ccccc3N(CCN(C)C)C(=O)[C@H]2OC(C)=O)cc1,1.07 (inactive),1.13,5870,5500,4.51 [at 120.6 µM] (inactive) and 3.48 [at 120.6 µM] (inactive),,,,
CC(C)C[C@@H](/C=C/S(C)(=O)=O)NC(=O)[C@H](CC(C)C)NC(=O)[C@H](CC(C)C)NC(=O)OCc1ccccc1,0.878 (inactive),1.63,585,666,3.84 [at 90.6 µM] (inactive),,,,
O=C[C@@H]1CCCN1C(=O)[C@@H]1CCCN1C(=O)OCc1ccccc1 (Cbz-Pro-Pro-aldehyde),0.854 (inactive),1.14,5160,6040,5.13 [at 151.3 µM] (inactive),,,,

Structure (SMILES),"fold change [1, 6]","fold change [1, 7]","cell count [1, 8]","cell count [1, 9]",fold fluorescence [2],period change [3],survival [4],"z-score ([5]; MELAS cybrid survival, CellTiter-Glo 48 h, stronger effect = higher value)","z-score ([5]; Rieske KO mouse fibroblast survival, CellTiter-Glo 72 h)"
CC(=O)N[C@@H](CC(C)C)C(=O)N[C@@H](CC(C)C)C(=O)N[C@H](C=O)CCCN=C(N)N,0.979 (inactive),0.761,5980,6110,4.98 [at 117.2 µM] (inactive),,,,
CCCCCCCCCC(=O)OC[C@H](CO)OC(=O)CCCCCCCCC,0.939 (inactive),0.854,5260,5600,7.36 (inactive),,,,
CCCCCCCCCCC1=C(C)C(=O)C(OC)=C(OC)C1=O,0.94 (inactive),1.42,3450,3660,4.65 [at 155.1 µM] (inactive),,,,
Nc1ncnc2c1nc(Br)n2C1O[C@H]2COP(=O)(O)O[C@@H]2[C@@H]1O (stereo partly drawn),0.835 (inactive),1.27,4570,5470,3.88 [at 122.5 µM] (inactive),,,,
CC[C@H]1[C@@H]2C=C[C@@H]3[C@H]4C/C=C\C(=O)NCCC[C@@H]5NC(=O)C(=C5O)C(=O)CC[C@@H]4C[C@@H]3[C@H]2C[C@H]1C,1.96 (inactive),0.587,636,324,7.3 [at 104 µM] (inactive),,,,
CCCC[C@@H](C=O)NC(=O)[C@H](CC(C)C)NC(=O)[C@H](CC(C)C)NC(C)=O (Ac-Leu-Leu-[Nle]-aldehyde),0.909 (inactive),1.22,1540,1700,4.19 [at 130.4 µM] (inactive),,,,
CCCCC[C@@H](O)/C=C/[C@H]1[C@H](C/C=C\CCCC(=O)O)[C@H](O)C[C@@H]1O,1.15 (inactive),0.636,6980,6050,3.65 (inactive),,,,
CCCCCCCCCCCCCCCCOC[C@H](CO)OC(C)=O,0.961 (inactive),1.5,5130,5340,4.43 (inactive),,,,
CCC(C)[C@@H](CO[C@@H](Cc1ccccc1)C(=O)N[C@@H](CCS(C)(=O)=O)C(=O)OC(C)C)NC[C@@H](N)CS (stereo partly drawn),0.946 (inactive),1.27,3500,3700,3.05 [at 89.3 µM] (inactive),,,,
COC(=O)/C=C/c1ccc(C(=O)NCC(=O)N[C@@H](CCC(=O)OC)C(=O)N[C@@H](CC(C)C)C(N)=O)cc1,0.902 (inactive),1.99,5510,6100,4.66 [at 96.4 µM] (inactive),,,,
CC1(C)Oc2ccc(C#N)cc2[C@@H](OC2=CC(=O)CC2)[C@@H]1O,0.927 (inactive),1.24,5940,6400,3.79 [at 167 µM] (inactive),,,,
CC(=O)OCOC(c1cc([N+](=O)[O-])ccc1Oc1ccc(Br)cc1)P(=O)(OCOC(C)=O)OCOC(C)=O (stereo not drawn),1.27 (inactive),0.666,3110,2450,3.77 [at 80.6 µM] (inactive),,,,
Nc1cc(N2CCCCC2)nc(N)[n+]1OS(=O)(=O)[O-],0.999 (inactive),1.39,5860,5870,3.52 [at 172.8 µM] (inactive),,,,
NC(=NCc1ccc(Cl)cc1Cl)NC(=O)c1nc(Cl)c(N)nc1N,1.01 (inactive),0.617,1450,1430,10.2 [at 117.6 µM] (inactive),,,,
C[C@H]([C@H](C)N1CC(=O)NC(=O)C1)N1CC(=O)NC(=O)C1,0.938 (inactive),0.644,1940,2070,4.39 [at 177.1 µM] (inactive),,,,
NCCNS(=O)(=O)c1cccc2cnccc12,1.1 (inactive),1.06,3580,3260,3.25 [at 154.2 µM] (inactive),0.39 h (inactive),266 (active),,
COC(=O)CNC(=O)C(=O)OC,0.976 (inactive),1.36,6040,6190,3.39 (inactive),,,,
NC1=NC2C(N=C(Br)N2C2O[C@H]3COP(=O)(O)O[C@@H]3[C@@H]2O)C(=O)N1 (stereo partly drawn),0.962 (inactive),1.29,6370,6620,4.24 [at 117.3 µM] (inactive),,,,
CCCCCCCCCCCCC/C=C/[C@@H](O)[C@H](CO)NC(=O)CCCCCCCCCCCCCCC,1.03 (inactive),1.04,5360,5200,6.35 (inactive),,62.8 (inactive),,
N#Cc1c(-c2ccccc2)no[n+]1[O-],1.56 (inactive),1,1090,700,6.16 [at 267.2 µM] (inactive),-0.17 h (inactive),,,
CCOC(=O)C1OC1C(=O)NC(CC(C)C)C(=O)NCCC(C)C (stereo not drawn),0.903 (inactive),0.67,8060,8930,5.77 [at 146 µM] (inactive),,,-0.522 (inactive),-1.31
CCCCC/C=C\C/C=C\CCCCCCCC(N)=O,0.981 (inactive),1.16,6200,6320,4.31 (inactive),,66.5 (inactive),,
CCCCC/C=C\C/C=C\C/C=C\C=C\C(=O)CCCC(=O)O,0.886 (inactive),1.22,5820,6560,3.82 [at 1 µM] (inactive),,84.8 (inactive),,
